Bioassay records (PubChem)
LDHA block: inhibitors of human lactate dehydrogenase A; activity change, % (values are at about 110 or 230 µM); 480,000 tested, 0.15% active; AID 1347041; purified LDHA, NADH/diaphorase-resazurin fluorescence; hits give low values; P00338; in the data active means activity change below about -30%; inconclusive means mostly about -25% to -30%
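LDH5 2 nM; NADH 0.06 mM, pyruvate 0.2 mM; 200 mM Tris pH 7.4, EDTA, Tween-20; 5 min RT. Detection: diaphorase 0.133 mg/mL + resazurin 37 µM, fluorescence ex540/em590 at 0 and 20 min; normalized to enzyme-free and DMSO wells.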
rTrxR1 inhibitor: blocks rat thioredoxin reductase 1. AID 588453. O89049. recombinant rTrxR1, NADPH fluorescence consumption, selenite substrate. Potency, µM (highest dose often 114 µM), hits mostly inhibitors. 390,000 tested, 1% active; further: nearly all actives have a fitted effect of over 65% in size
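Rat TrxR1 (90 nM in the dispensed reagent) was pre-reduced with 400 uM NADPH for 5 min at room temperature, then incubated with compound for 15 min. After 400 uM selenite was added, NADPH fluorescence (Ex 340/Em 450 nm) was followed for 8 min.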
mIDH1 inhibitor: human IDH1 R132H inhibition. IDH1-R132H enzyme, NADPH consumption, diaphorase/resazurin fluorescence. Potency, µM (top dose mostly 76.6 µM), actives largely listed as inhibitors. 390,000 tested, 0.093% active; further: nearly all actives have a fitted effect of over 65% in size
Target sequence (O75874 whole entry R132H, stated change not applied): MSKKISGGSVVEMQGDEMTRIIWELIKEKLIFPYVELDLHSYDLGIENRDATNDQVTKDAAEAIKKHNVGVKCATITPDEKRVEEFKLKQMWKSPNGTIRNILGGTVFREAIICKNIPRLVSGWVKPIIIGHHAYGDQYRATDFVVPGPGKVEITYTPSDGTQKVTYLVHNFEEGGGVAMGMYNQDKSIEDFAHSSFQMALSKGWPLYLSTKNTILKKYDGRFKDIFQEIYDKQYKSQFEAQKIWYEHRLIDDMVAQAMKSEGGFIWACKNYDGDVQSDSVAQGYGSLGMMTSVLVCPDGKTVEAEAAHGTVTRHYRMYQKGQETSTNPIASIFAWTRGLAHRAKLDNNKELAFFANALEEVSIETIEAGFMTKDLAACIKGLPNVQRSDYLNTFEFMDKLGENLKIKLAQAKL
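IDH1-R132H (0.5 ug/mL dispensed) in pH 7.5 Tris buffer was preincubated 30 min with compound, then given a substrate mix of 0.016 mM NADPH and 2 mM alpha-KG for 80 min at room temperature; remaining NADPH was read by diaphorase/resazurin fluorescence.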
PKM2 activator: PKM2 (human) enzyme activation | purified PKM2, Kinase-Glo ATP luminescence, activation; response scale: 0% is enzyme alone, no compound | Potency, µM (titrated, usually from 57.5 µM), actives largely listed as activators | 260,000 tested, 0.34% active | AID 1631; further: nearly all actives have a fitted effect of over 55% in size
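Purified hPK-M2 (>95%) run at intermediate activity with 0.1 mM ADP and 0.5 mM PEP in 50 mM imidazole pH 7.2, KCl, MgCl2; 1 h room temperature. ATP formed read by Kinase-Glo luminescence; normalized to uninhibited and no-enzyme controls.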
GLS inhibitor: blocks human kidney-isoform glutaminase activity | O94925 | GLS enzymatic activity, qHTS titration | Potency, µM (series often up to 45.5 µM), usual class: inhibitors | 410,000 tested, 0.21% active | AID 624170
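Human kidney-isoform GLS in 45 mM KH2PO4 pH 8.2, 0.02% Tween-20, with compound, started with 1mM L-Glutamine (added stock). Glutamate oxidase/HRP/Amplex red coupled fluorescence read at start and after 30 min at RT.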
TrxR1 substrate: substrates of rat thioredoxin reductase 1; AID 588456; 390,000 tested, 0.01% active; purified TrxR1 substrate turnover, NADPH consumption readout; Potency, µM (highest dose often 114 µM); O89049; further: nearly all actives have a fitted effect of over 50% in size
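Rat TrxR1, dispensed at 90 nM, was prereduced with 400 uM NADPH (final) for 5 min at ~22 deg C, then incubated with compound 15 min before 400 uM selenite. A first-read NADPH fluorescence drop versus no-compound background flagged substrates.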
Hits are given with their value; . = inactive; ? = inconclusive; / = not tested or not shown; ! = a repeat was not active; [ ] = dose if it differs, or a comment. A selection: hits, their analogues and other compounds. The true share with any hit is near 1.4%. Unless noted, the call rests on the fitted dose curve; in most records, active means well fitted curve in the direction sought with a large enough effect; inconclusive means small, poorly fitted or top-dose-only effect, or another doubt; inactive means no such curve, though single readings can be large; an effect the other way counts as inactive or inconclusive.

SMILES	LDHA block	rTrxR1 inhibitor	mIDH1 inhibitor	PKM2 activator	GLS inhibitor	TrxR1 substrate
O=c1[nH]c(N/N=C\c2ccc3c(c2)OCO3)nc2ccccc12	.	.	.	.	.	.
COCC1CCCN(C(=O)c2cc(COc3ccc(C(C)=O)cc3)on2)C1 (stereo not given)	.	?	.	/	.	.
CC(C)Cn1cnc2c(SCc3ccccc3Cl)nc(N)nc21	.	.	.	/	.	.
CCS(=O)(=O)c1cc([N+](=O)[O-])c(Sc2ccccc2NC(C)=O)s1	.	8.9µM	.	.	.	.
CCN(CC)c1cc(NCCO)c([N+](=O)[O-])c2nonc12	.	.	.	.	.	.
Clc1ccc(CNc2ccccc2NCc2ccc(Cl)nc2)cn1	.	.	.	.	13µM	.
CCCCCCCc1ccc(-c2nnc(-c3ccccc3Br)o2)cc1	.	/	/	/	/	/
Cc1ccc2nc(/C(C#N)=C/c3ccc(-c4ccc(Cl)cc4)o3)[nH]c2c1	.	/	/	/	/	/
O=C(CCN1CCN(c2ccccc2F)CC1)c1ccc(Br)cc1	.	0.28µM	.	.	.	.
COc1ccc(NC(=O)c2ncoc2-c2ccc(OC)c(OC)c2)cc1OC	.	/	/	/	/	/
O=C(COc1cccc(-n2cnnn2)c1)NC1CCCC1	.	/	/	/	/	/
COC(=O)C1=C(C)N=c2s/c(=C/c3ccoc3)c(=O)n2C1c1ccccc1 (stereo not given)	.	?	.	22.4µM	.	.
CN(C)/C=C\C(=O)C1CC1	.	/	/	/	/	/
N#Cc1cnn2c(C(F)F)cc(-c3ccccc3)nc12	.	/	/	/	/	/
CCCC1Cc2c(sc3ncnc(N)c23)CO1 (stereo not given)	.	50µM	.	.	.	.
Cc1ccc2nc(/C(C#N)=C\c3ccc(N4CCOCC4)o3)[nH]c2c1	.	12.6µM	.	.	.	.
CC(=O)N1CCc2cc(S(=O)(=O)N3CCc4ccccc43)ccc21	.	.	.	.	.	.
Cc1ccc(S(=O)(=O)NCC(C)n2nc(C)cc2C)cc1 (stereo not given)	.	.	.	.	.	.
Cc1ccccc1Cn1c(=O)c2c(nc3n2CCN3Cc2ccco2)n(C)c1=O	.	.	.	/	7.9µM	.
COc1ccc(N2C(=O)CC(NCCNc3ccc([N+](=O)[O-])cn3)C2=O)cc1 (stereo not given)	.	14.1µM	.	.	.	.
CN(C)CC/C=C1\c2ccccc2COc2ccccc21	.	31.6µM!	.	.	.	.
N#Cc1ccsc1NC(=O)COC(=O)CCS(=O)(=O)c1ccccc1	.	.[2.29 µM]	.	/	.	.
CN1/C(=C\C=N\O)C(C)(C)c2ccccc21	.	.	.	.	.	.
Cc1ccc(CNC(=O)CCS(=O)(=O)c2ccc(Br)s2)o1	.	8.91µM	.	.	.	.
Cc1cccc(C(=O)NNS(=O)(=O)c2ccccc2)c1O	.	.	.	.	6.31µM	.
SMILES	LDHA block	rTrxR1 inhibitor	mIDH1 inhibitor	PKM2 activator	GLS inhibitor	TrxR1 substrate
O=C(CCl)Nc1cccc(S(=O)(=O)NC2=NCCCCC2)c1	.	17.8µM	.	/	.	.
Cc1ccc(NCc2ccc(O)c3ncccc23)cc1C	.	2µM	.	.	.	.
COc1cccc(CNC(=O)C2CCN(S(=O)(=O)c3ccccc3)CC2)c1	.	.	.	25µM	.	.
N#Cc1ccc(CSc2nnc(Cc3cccs3)n2Cc2ccco2)cc1	.	40µM	.	?	.	.
O=C(O)c1cccc(-n2sc3ccccc3c2=O)c1	.	.	.	/	8.9µM	.
O=C(NC(c1ccccc1)c1cc2ccccc2o1)C1CC1 (stereo not given)	.	/	/	/	/	/
COc1ccccc1C(=O)NNC1=C(C(=O)C(F)(F)F)CCC1	.	45µM	.	.	.	.
S=C(N/N=C1/CC2CC=CC12)NC1CCCCC1 (stereo not given)	.	/	/	/	/	/
